The results in this text go back to a collection of fitness landscapes (doi:10.1126/science.1257360).

Sequences and labels used below:
B1: PhoQ; a variant is named by its letters at X, in order, P23837 (parent)
chain: MKKLLRLFFPLSLRVRFLLATAAVVLVLSLAYGMVALIGYSVSFDKTTFRLLRGESNLFYTLAKWENNKLHVELPENIDKQSPTMTLIYDENGQLLWAQRDVPWLMKMIQPDWLKSNGFHEIEADVNDTSLLLSGDHSIQQQLQEVREDDDDAEMTHSVAVNVYPATSRMPKLTIVVVDTIPVELKSSYMVWSWFIYVLSANLLLVIPLLWVAAWWSLRPIEALAKEVRELEEHNRELLNPATTRELTSLVRNLNRLLKSERERYDKYRTTLTDLTHSLKTPLXXLQXXLRSLRSEKMSVSDAEPVMLEQISRISQQIGYYLHRASMRGGTLLSRELHPVAPLLDNLTSALNKVYQRKGVNISLDISPEISFVGEQNDFVEVMGNVLDNACKYCLEFVEISARQTDEHLYIVVEDDGPGIPLSKREVIFDRGQRVDTLRPGQGVGLAVAREITEQYEGKIVAGESMLGGARMEVIFGRQHSAPKDE

Over roughly 140,000 sequences, “enrichment ratio after two sorts for PhoP signalling” has its median near 0; the highest 2% begin near 11. What follows is part of a selection rich in the highest values, with near analogues and random picks from the rest.

The variants in the assay derive from B1. Nature of the assay: enrichment ratio after two sorts for PhoP signalling (ratio (wild type AVST 3.29)); higher = more functional. The following applies: with PhoP (E. coli).
For INWI, the enrichment ratio was at most 0.25.
Take VNRI: the enrichment ratio is at most 0.25.
With NHGQ, the enrichment ratio was at most 0.25.
As for MSWY, the figure is 5.91.
As for SPRG, the enrichment ratio is at most 0.25.
Under PPYC stands at most 0.25; under HEPW, at most 0.25.
For the variant EAAS, the enrichment ratio is at most 0.25.
As to SSII, the enrichment ratio amounted to 16.3.
As for SSMV, the figure is 18.9.
Regarding SPAV, the enrichment ratio is at most 0.25.
For the variant SSWV, the enrichment ratio stood at 0.518.
As for SSPV, the figure is 1.03; as for SSIV, 14.2.
Under SSAE stands 10.5.
With KSII, the enrichment ratio is at most 0.25.
KSIV: the enrichment ratio was at most 0.25.
Under SSID stands at most 0.25; under SSYV, 1.11.
As to SSAV, the enrichment ratio came to 12.9.
Under EHMI stands at most 0.25; under WWKN, at most 0.25.
Under YRIR stands at most 0.25; under HENW, at most 0.25.
Under GDFP stands at most 0.25.
For the variant WFHL, the enrichment ratio is at most 0.25.
With EAAQ, the enrichment ratio was at most 0.25.
Regarding SSMI, the enrichment ratio stood at 19.
Take SSMR: the enrichment ratio is at most 0.25.
Take KSIS: the enrichment ratio is at most 0.25.
In the case of ADIS, the enrichment ratio is at most 0.25.
Under AQIS stands 13.
In the case of SSIS, the enrichment ratio was 11.9.
As to SSIE, the enrichment ratio is at most 0.25.
In the case of NSIS, the enrichment ratio was at most 0.25.
Take AQIV: the enrichment ratio was found to be 9.59.
Under SCIM stands 3.17; under SSMD, 3.52.
Under SSIM stands 18.4; under ASCT, 11.1; under DRDN, at most 0.25.
ADGC: the enrichment ratio was at most 0.25.
On to QENS, for which the enrichment ratio is at most 0.25.
Under MSVE stands at most 0.25; under VCLI, 5.48; under TNQT, 7.38.
Under KSMF stands at most 0.25; under SSHF, at most 0.25; under DPIS, at most 0.25.
With SSEL, the enrichment ratio was 0.485.
As for SSMF, the figure is 12.7.
Under SQIV stands 5.01; under SSIL, 12.3; under KSIL, at most 0.25.
As for SSMW, the figure is at most 0.25.
Turning to SSMG, the enrichment ratio stood at 10.3.
Under SQIS stands 13.9; under SSMS, 11.7.
With IRSG, the enrichment ratio was at most 0.25.
As for FANW, the figure is at most 0.25; as for HNPM, at most 0.25; as for CVPS, at most 0.25.
On to FSNW, for which the enrichment ratio is at most 0.25.
As to APGD, the enrichment ratio is at most 0.25.
Consider SFDK, for which the enrichment ratio was at most 0.25.
With MPYC, the enrichment ratio is at most 0.25.
Under EQDL stands at most 0.25.
As for KSIG, the figure is at most 0.25; as for SYII, at most 0.25; as for TSIG, at most 0.25.
In the case of SSIG, the enrichment ratio was 11.5.
Consider FDIM, for which the enrichment ratio was at most 0.25.
With SSME, the enrichment ratio is 16.6.
In the case of STME, the enrichment ratio was determined as 8.24.
As for SDII, the figure is 11.7; as for SCII, 5.01.
KSIM: the enrichment ratio is at most 0.25.
FSIM: the enrichment ratio was determined as 11.9.
Under KSME stands at most 0.25; under KAWR, at most 0.25; under KQKI, at most 0.25.
As for TDSI, the figure is 8.92.
For the variant PNEG, the enrichment ratio is at most 0.25.
On to MIVG, for which the enrichment ratio is at most 0.25.
As for NTPE, the figure is at most 0.25; as for KFFD, at most 0.25.
On to PYGG, for which the enrichment ratio is at most 0.25.
Under PMVC stands at most 0.25; under SCVQ, 3.12.
Consider YTVQ, for which the enrichment ratio came out at 0.393.
Take NEVQ: the enrichment ratio is at most 0.25.
Consider MEVQ, for which the enrichment ratio is at most 0.25.
For the variant ATVQ, the enrichment ratio came to 13.9.
Under SLVQ stands 0.637.
Under SEVQ stands 11.9; under ATVA, 1.05.
As for SQVQ, the figure is 15.1; as for KYVQ, at most 0.25.
As for STVQ, the enrichment ratio was found to be 12.
Consider ATHP, for which the enrichment ratio is at most 0.25.
Under NQCF stands at most 0.25.
Regarding KRSQ, the enrichment ratio was at most 0.25.
As for WTEW, the figure is at most 0.25.
As for QAYY, the figure is 10.3; as for WESK, at most 0.25; as for QQNY, 2.46.
Under WMDF stands at most 0.25; under ACYH, at most 0.25.
In the case of QTFW, the enrichment ratio was at most 0.25.
As for QCTH, the figure is at most 0.25.
Under QCDH stands 18.8; under QCNH, at most 0.25; under QCGH, 24.2.
Under GYDH stands at most 0.25; under QCCA, at most 0.25.
EMTV: the enrichment ratio was at most 0.25.
As for PVLS, the figure is at most 0.25; as for KFLE, at most 0.25.
Under KSER stands at most 0.25; under MSTS, 0.73; under FPLC, at most 0.25.
As for SYLC, the figure is 0.631.
Consider FFLC, for which the enrichment ratio is at most 0.25.
FQLC: the enrichment ratio came to 2.14.
Under SSLC stands 15.2; under MSLC, 11.7; under QFLC, at most 0.25.
As for QPLC, the figure is at most 0.25; as for FSLC, 12.4.
Under SILC stands 8.13; under QGLC, 15.9; under EGVI, at most 0.25.
For VVAR, the enrichment ratio was at most 0.25.
Under WYHC stands at most 0.25; under SWDN, at most 0.25.
Consider MGQS, for which the enrichment ratio was at most 0.25.
As for LWFG, the figure is at most 0.25.
Under HKKG stands at most 0.25; under RSIL, at most 0.25.
Consider YKDC, for which the enrichment ratio is at most 0.25.
Take IGWW: the enrichment ratio was at most 0.25.
Under PKQD stands at most 0.25; under LTKR, at most 0.25.
As for HYAP, the figure is at most 0.25.
As for MMLC, the figure is at most 0.25; as for KSLC, at most 0.25.
With TSLC, the enrichment ratio turned out to be 18.4.
Turning to PNER, the enrichment ratio was at most 0.25.
Under RFQL stands at most 0.25.
Consider AIAF, for which the enrichment ratio came to 12.4.
Turning to KKAF, the enrichment ratio is at most 0.25.
As for AKAF, the enrichment ratio amounted to 5.84.
Under SIAF stands 15.1.
As for KYAF, the enrichment ratio is at most 0.25.
Under SQAF stands 3.99; under GPRN, at most 0.25; under NCRE, at most 0.25.
As to DCLW, the enrichment ratio was at most 0.25.
Under PYCA stands at most 0.25; under HYKI, at most 0.25.
Turning to YMVL, the enrichment ratio is at most 0.25.
On to DVFV, for which the enrichment ratio was at most 0.25.
As for NGCS, the figure is at most 0.25; as for GGCS, 13.1.
For the variant GYCS, the enrichment ratio is at most 0.25.
As to RGCS, the enrichment ratio came to 0.323.
For the variant GGCI, the enrichment ratio worked out at 0.663.
Under TGCS stands 13; under WLCL, at most 0.25.
Regarding STCL, the enrichment ratio was 15.7.
As for MTCI, the figure is at most 0.25; as for LTCL, at most 0.25; as for TTCL, 18.5.
As for GTCL, the figure is 9.42; as for MTRL, at most 0.25; as for SLCL, 11.2.
For the variant PLCL, the enrichment ratio is at most 0.25.
As for MTCL, the figure is 12.8; as for ITCL, at most 0.25.
As for YTCL, the figure is 5.77; as for GTAR, at most 0.25.
Turning to FHNH, the enrichment ratio is at most 0.25.
Under YRKS stands at most 0.25; under GQTP, at most 0.25.
Regarding THVR, the enrichment ratio is at most 0.25.
As for MGQG, the enrichment ratio is at most 0.25.
EIWF: the enrichment ratio was at most 0.25.
Under RYFG stands at most 0.25; under GLNL, at most 0.25; under GLCL, 13.5.
Under GLEL stands at most 0.25; under MTME, at most 0.25.
For IMWI, the enrichment ratio is at most 0.25.
As for SMNT, the figure is at most 0.25.
Under NGST stands at most 0.25; under NIST, at most 0.25; under KMST, at most 0.25.
As for TIST, the figure is 12.7.
For the variant ADST, the enrichment ratio is at most 0.25.
As for AHST, the figure is at most 0.25.
For AIST, the enrichment ratio came to 6.85.
As for AGST, the figure is 14.8; as for TGST, 15.2; as for SMST, 13.1.
Turning to RGST, the enrichment ratio was at most 0.25.
